Here are results for 34 molecules from PubChem BioAssay (Tox21).

Where “and” joins values, the source holds several entries; their conditions need not be identical. Equal values may be shown once. Results filed as inconclusive are left out. A call without a number means that no potency is given here. Some structures have more than one record in an assay (separate samples or runs), and their calls can disagree. Calls of active or inactive are those of the source. Calls follow the shape of the dose curve; as a rule, active = well fitted curve in the direction sought with a large enough effect in the repeat runs; inconclusive = weak or mixed curves; inactive = no such curve, though single readings can be large; an effect the other way counts as inactive or inconclusive.
Potency is read from the fitted curve at half-maximal effect.

A short description of the first assay: qHTS assay for identifying genotoxic compounds that show differential cytotoxicity against isogenic chicken DT40 cell lines with known DNA damage response pathways - Rad54/Ku70 mutant cell line (AID 743015). Also: nearly all actives have a fitted effect of over 60% in size. To be noted: DT40 Rad54/Ku70 mutant viability, CellTiter-Glo, 40 h; series mostly up to 66.8 µM.
`O=S(=O)(Cl)c1ccccc1`: the Potency result was “inactive”.
Turning to `C#CCOC(C(=O)OCCN(C)C)(c1ccccc1)c1ccccc1`, the Potency entry is “inactive”.
Still for that read-out and setting: the value for `BrCCCCBr` was “inactive”.
Turning to `CCn1cc[n+](C)c1`, the Potency result is “inactive”.
Take `COC(=O)C(Br)CBr` (centres undefined): the Potency result is “inactive”.
For the molecule `N#Cc1ccc(Cl)cc1`, the Potency entry was “inactive”.
Still for that read-out and setting: the value for `CCN(C)N=O` was “inactive”; that for `ClCc1ccccc1` was “inactive”.
In the case of `CC(C)(C)c1cc([N+](=O)[O-])cc([N+](=O)[O-])c1O`, the Potency is 19.3 µM (active).
In the case of `CCOP(=O)(OCC)O/C(=C/Cl)c1ccc(Cl)cc1Cl`, the Potency was 23.7 µM (active) and 27.3 µM (active).
In the case of `C=CCC1([C@H](C)CCC)C(=O)NC(=O)NC1=O`, the Potency entry was “inactive”.
In the case of `C=CCN1CC[C@]23c4c5ccc(O)c4O[C@H]2C(=O)CC[C@@]3(O)[C@H]1C5`, the Potency result was “inactive”.
As for `COc1nn(C(=O)NS(=O)(=O)c2ccccc2OC(F)(F)F)c(=O)n1C`, the Potency result is “inactive”.
Turning to `O=C(O)CC(Cl)C(=O)O` (centres undefined), the Potency entry is “inactive”.
`O=C1CN=C(c2ccccc2)c2cc(Cl)ccc2N1CC1CC1`: the Potency was 26.6 µM (active).
In the case of `C=CC(C)=O`, the Potency result was “inactive”.
For the molecule `CCOc1nc(F)cc2nc(S(=O)(=O)Nc3c(Cl)cccc3Cl)nn12`, the Potency entry was “inactive”.
As for `O=C(CBr)OCc1ccccc1`, the Potency result is “inactive”.
On the same count and under the same terms, the value for `C=CC(=O)OC(C)(C)C` was “inactive”; that for `C(=NC1CCCCC1)=NC1CCCCC1` was “inactive and 3.06 µM (active)”.
`Cn1cc[n+](C)c1` (tested in a mixture with another compound): the Potency entry is “inactive”.
For the molecule `CNC(C)Cc1ccccc1OC` (centres undefined), the Potency result was “inactive”.
Take `O=[Se]=O`: the Potency was 0.242 µM (active).
Same read-out and setting: the value for `ClCC(Br)CBr` (centres undefined) was “inactive”; that for `ClCCCCBr` was “inactive”; that for `CCOP(=S)(OCC)SCn1nnc2ccccc2c1=O` was 9.69 µM (active).
`CC(O)(CS(=O)(=O)c1ccc(F)cc1)C(=O)Nc1ccc(C#N)c(C(F)(F)F)c1` (centres undefined): the Potency is 23.7 µM (active) and 28.3 µM (active).
`COc1cc(CC(C)N)cc2c1OCO2` (centres undefined): the Potency entry was “inactive”.
As to `O=C(O)C(F)(F)C(F)(F)C(F)(F)C(F)(F)C(F)(F)C(F)(F)C(F)(F)C(F)(F)C(F)(F)C(F)(F)F`, the Potency entry is “inactive”.
On to `CCOC(=O)CBr`, for which the Potency result was “inactive”.
Consider `O=C(O)C(F)(F)C(F)(F)C(F)(F)C(F)(F)C(F)(F)C(F)(F)C(F)(F)C(F)(F)C(F)(F)F`, for which the Potency entry is “inactive”.
As to `COc1c(C(C)(C)C)cc([N+](=O)[O-])c(C)c1[N+](=O)[O-]`, the Potency result is “inactive”.
Take `N#CCc1ccccc1`: the Potency result was “inactive”.
As to `CCOP(=O)(OCC)SCCSCC`, the Potency entry was “inactive”.

A further assay is described as follows: qHTS assay to identify small molecule antagonists of the androgen receptor (AR) signaling pathway - cell viability counter screen (AID 743033; also: nearly all actives have a fitted effect of over 45% in size). As to conditions: AR-bla HEK293 viability, CellTiter-Glo luminescence, 16 h; series mostly up to 58.5 µM. Background: qHTS replaces the single test concentration by a dilution series.
In the case of `O=S(=O)(Cl)c1ccccc1`, the Potency result was “inactive”.
Regarding `C#CCOC(C(=O)OCCN(C)C)(c1ccccc1)c1ccccc1`, the Potency result was “inactive”.
In the case of `BrCCCCBr`, the Potency entry is “inactive”.
`CCn1cc[n+](C)c1`: the Potency result is “inactive”.
Consider `COC(=O)C(Br)CBr` (centres undefined), for which the Potency result was “inactive”.
For `N#Cc1ccc(Cl)cc1`, the Potency result is “inactive”.
Same read-out and setting: the value for `CCN(C)N=O` was “inactive”; that for `ClCc1ccccc1` was “inactive”; that for `CC(C)(C)c1cc([N+](=O)[O-])cc([N+](=O)[O-])c1O` was 13.8 µM (active).
With `CCOP(=O)(OCC)O/C(=C/Cl)c1ccc(Cl)cc1Cl`, the Potency result was “inactive”.
Take `C=CCC1([C@H](C)CCC)C(=O)NC(=O)NC1=O`: the Potency result is “inactive”.
In the case of `C=CCN1CC[C@]23c4c5ccc(O)c4O[C@H]2C(=O)CC[C@@]3(O)[C@H]1C5`, the Potency entry was “inactive”.
For the molecule `COc1nn(C(=O)NS(=O)(=O)c2ccccc2OC(F)(F)F)c(=O)n1C`, the Potency result was “inactive”.
Consider `O=C(O)CC(Cl)C(=O)O` (centres undefined), for which the Potency entry is “inactive”.
The same measure, in the same setting: the value for `O=C1CN=C(c2ccccc2)c2cc(Cl)ccc2N1CC1CC1` was “inactive”; that for `C=CC(C)=O` was “inactive”.
Turning to `CCOc1nc(F)cc2nc(S(=O)(=O)Nc3c(Cl)cccc3Cl)nn12`, the Potency result is “inactive”.
On to `O=C(CBr)OCc1ccccc1`, for which the Potency result was “inactive”.
Regarding `C=CC(=O)OC(C)(C)C`, the Potency result is “inactive”.
With `C(=NC1CCCCC1)=NC1CCCCC1`, the Potency result was “inactive”.
As for `Cn1cc[n+](C)c1` (tested in a mixture with another compound), the Potency entry is “inactive”.
For the molecule `CNC(C)Cc1ccccc1OC` (centres undefined), the Potency entry is “inactive”.
Regarding `O=[Se]=O`, the Potency entry is “inactive”.
As to `ClCC(Br)CBr` (centres undefined), the Potency entry was “inactive”.
Same read-out and setting: the value for `ClCCCCBr` was “inactive”.
As to `CCOP(=S)(OCC)SCn1nnc2ccccc2c1=O`, the Potency is 24.5 µM (active).
The same measure, in the same setting: the value for `CC(O)(CS(=O)(=O)c1ccc(F)cc1)C(=O)Nc1ccc(C#N)c(C(F)(F)F)c1` (centres undefined) was “inactive”; that for `COc1cc(CC(C)N)cc2c1OCO2` (centres undefined) was “inactive”; that for `O=C(O)C(F)(F)C(F)(F)C(F)(F)C(F)(F)C(F)(F)C(F)(F)C(F)(F)C(F)(F)C(F)(F)C(F)(F)F` was “inactive”.
Regarding `CCOC(=O)CBr`, the Potency result is “inactive”.
With `O=C(O)C(F)(F)C(F)(F)C(F)(F)C(F)(F)C(F)(F)C(F)(F)C(F)(F)C(F)(F)C(F)(F)F`, the Potency result was “inactive”.
`COc1c(C(C)(C)C)cc([N+](=O)[O-])c(C)c1[N+](=O)[O-]`: the Potency result was “inactive”.
Consider `N#CCc1ccccc1`, for which the Potency entry was “inactive”.
For the molecule `CCOP(=O)(OCC)SCCSCC`, the Potency entry is “inactive”.

The next assay in a line: qHTS assay to identify small molecule antagonists of the androgen receptor (AR) signaling pathway using the MDA cell line - cell viability counter screen (AID 743041; also: nearly all actives have a fitted effect of over 45% in size). To be noted: MDA-kb2 viability, CellTiter-Fluor, 16 h, cells co-treated with R1881 androgen agonist; series mostly up to 70.3 µM. The method in brief:
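Viability read by CellTiter-Fluor fluorescence in the same wells as the antagonist screen, added after 15.5 h of a 16 h, 37C exposure. Human breast carcinoma MDA-kb2 AR-luc cells, compounds co-dosed with agonist R1881.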
`O=S(=O)(Cl)c1ccccc1`: the Potency result was “inactive”.
For `C#CCOC(C(=O)OCCN(C)C)(c1ccccc1)c1ccccc1`, the Potency result was “inactive”.
As for `BrCCCCBr`, the Potency result was “inactive”.
Regarding `CCn1cc[n+](C)c1`, the Potency entry was “inactive”.
The same measure, in the same setting: the value for `COC(=O)C(Br)CBr` (centres undefined) was “inactive”.
On the same count and under the same terms, the value for `N#Cc1ccc(Cl)cc1` was “inactive”; that for `CCN(C)N=O` was “inactive”.
Still for that read-out and setting: the value for `ClCc1ccccc1` was “inactive”.
Regarding `CC(C)(C)c1cc([N+](=O)[O-])cc([N+](=O)[O-])c1O`, the Potency is 24.3 µM (active).
For `CCOP(=O)(OCC)O/C(=C/Cl)c1ccc(Cl)cc1Cl`, the Potency entry was “inactive”.
Consider `C=CCC1([C@H](C)CCC)C(=O)NC(=O)NC1=O`, for which the Potency result was “inactive”.
In the case of `C=CCN1CC[C@]23c4c5ccc(O)c4O[C@H]2C(=O)CC[C@@]3(O)[C@H]1C5`, the Potency entry was “inactive”.
With `COc1nn(C(=O)NS(=O)(=O)c2ccccc2OC(F)(F)F)c(=O)n1C`, the Potency result was “inactive”.
For the molecule `O=C(O)CC(Cl)C(=O)O` (centres undefined), the Potency result was “inactive”.
Regarding `O=C1CN=C(c2ccccc2)c2cc(Cl)ccc2N1CC1CC1`, the Potency entry is “inactive”.
Consider `C=CC(C)=O`, for which the Potency entry is “inactive”.
On to `O=C(CBr)OCc1ccccc1`, for which the Potency result was “inactive”.
Regarding `C=CC(=O)OC(C)(C)C`, the Potency result is “inactive”.
With `C(=NC1CCCCC1)=NC1CCCCC1`, the Potency result is “inactive”.
As for `CNC(C)Cc1ccccc1OC` (centres undefined), the Potency entry is “inactive”.
Same read-out and setting: the value for `O=[Se]=O` was 19.2 µM (active); that for `ClCC(Br)CBr` (centres undefined) was “inactive”.
With `ClCCCCBr`, the Potency entry is “inactive”.
With `CCOP(=S)(OCC)SCn1nnc2ccccc2c1=O`, the Potency is 61.1 µM (active).
With `CC(O)(CS(=O)(=O)c1ccc(F)cc1)C(=O)Nc1ccc(C#N)c(C(F)(F)F)c1` (centres undefined), the Potency result was “inactive”.
On to `COc1cc(CC(C)N)cc2c1OCO2` (centres undefined), for which the Potency result was “inactive”.
`O=C(O)C(F)(F)C(F)(F)C(F)(F)C(F)(F)C(F)(F)C(F)(F)C(F)(F)C(F)(F)C(F)(F)C(F)(F)F`: the Potency result was “inactive”.
For `CCOC(=O)CBr`, the Potency result was “inactive”.
Turning to `O=C(O)C(F)(F)C(F)(F)C(F)(F)C(F)(F)C(F)(F)C(F)(F)C(F)(F)C(F)(F)C(F)(F)F`, the Potency entry was “inactive”.
Still for that read-out and setting: the value for `COc1c(C(C)(C)C)cc([N+](=O)[O-])c(C)c1[N+](=O)[O-]` was “inactive”; that for `CCOP(=O)(OCC)SCCSCC` was “inactive”.
